Molecules are shown by their SMILES. Values without a mark were called inactive. The source made the active and inactive calls. Unless noted, the call rests on the fitted dose curve; in most records, active means well fitted curve in the direction sought with a large enough effect in the repeat runs; inconclusive means weak or mixed curves; inactive means flat fitted curve, though single readings scatter.
On the % scale 0 is the no-effect control and ±100 the full control effect.

Sequence of Glucocorticoid receptor (Homo sapiens) (P04150 whole entry, looked up): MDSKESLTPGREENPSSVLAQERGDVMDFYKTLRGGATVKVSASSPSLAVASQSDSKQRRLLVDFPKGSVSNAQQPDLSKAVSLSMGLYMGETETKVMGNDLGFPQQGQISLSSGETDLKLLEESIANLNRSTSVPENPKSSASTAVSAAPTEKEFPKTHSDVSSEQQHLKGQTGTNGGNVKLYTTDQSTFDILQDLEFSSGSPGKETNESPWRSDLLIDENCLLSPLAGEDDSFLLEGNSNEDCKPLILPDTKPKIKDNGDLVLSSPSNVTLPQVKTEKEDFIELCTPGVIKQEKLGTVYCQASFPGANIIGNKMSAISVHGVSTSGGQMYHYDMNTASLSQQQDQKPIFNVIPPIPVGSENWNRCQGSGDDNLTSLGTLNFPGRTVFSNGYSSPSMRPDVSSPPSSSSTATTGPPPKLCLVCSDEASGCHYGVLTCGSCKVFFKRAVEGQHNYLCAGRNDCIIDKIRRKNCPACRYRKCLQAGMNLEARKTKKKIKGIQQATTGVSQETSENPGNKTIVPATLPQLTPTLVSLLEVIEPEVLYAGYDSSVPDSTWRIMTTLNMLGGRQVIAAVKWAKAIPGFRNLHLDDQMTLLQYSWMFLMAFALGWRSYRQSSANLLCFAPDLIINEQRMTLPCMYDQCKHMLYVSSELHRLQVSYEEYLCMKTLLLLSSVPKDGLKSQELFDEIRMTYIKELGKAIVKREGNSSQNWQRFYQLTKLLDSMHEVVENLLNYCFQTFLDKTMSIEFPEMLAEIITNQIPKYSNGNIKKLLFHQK

Tested on in the first experiment: not listed separately
Description: qHTS assay to test for compound auto fluorescence at 460 nm (blue) in HepG2 cells (AID 720687). The settings on record: autofluorescence 405/460 nm, 1 h; series mostly up to 91.3 µM; fluorescence, % of fluorescent control: at the top concentration. Put shortly: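 Cells (2,000/well in MEM with 10% FBS) attached overnight at 37 C, then were exposed to compound or DMSO for 1 hr at 37 C, 5% CO2. Fluorescence read at Ex/Em 405/460 nm, expressed as triamterene-equivalent signal.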
(In qHTS, concentration-response curves come from the screen itself.)
Turning to `O=S(=O)(Oc1ccc(Cl)cc1)c1ccccc1`, the “fluorescence, % of fluorescent control” value was -0.0667%.
Take `CN1CCN(C(c2ccccc2)c2ccccc2)CC1`: the fluorescence, % of fluorescent control was 0.0094% [at 18.6 µM].
Still for that read-out and setting: the figure for `COS(=O)(=O)C(F)(F)F` is -0.173% [at 95.7 µM].
Still for that read-out and setting: the figure for `C=C(C)C(=O)OCC` is 0.108% [at 95.7 µM]; for `CCC(Cl)CCC(Cl)C(Cl)CC(Cl)C(Cl)C(Cl)CCl` (stereo unspecified) it is 0.0049%; for `O=[N+]([O-])c1ccc2[nH]ncc2c1` it is 0.003%.
Same read-out and setting: to `O=S(c1cc(Cl)cc(Cl)c1O)c1cc(Cl)cc(Cl)c1O` belongs -0.0883% [at 46 µM]; to `Clc1ccc(Cn2c(CN3CCCC3)nc3ccccc32)cc1`, 0.0474% [at 18.6 µM]; to `O=C1c2ccccc2S(=O)(=O)N1CCCCN1CCN(c2ncccn2)CC1`, 0.0047% [at 46 µM].
On to `C/C(=C(\CCOP(=O)(O)O)SC(=O)c1ccccc1)N(C=O)Cc1cnc(C)nc1N`, for which the fluorescence, % of fluorescent control was -0.293% [at 18.6 µM].
In the case of `CCC(C)(C)CC`, the “fluorescence, % of fluorescent control” value was -0.0956% [at 95.7 µM].
Consider `NC(=O)C(c1ccccc1)(c1ccccc1)[C@@H]1CCN(CCc2ccc3c(c2)CCO3)C1`, for which the “fluorescence, % of fluorescent control” value is -0.103% [at 46 µM].
The same measure, in the same setting: the figure for `O=C(c1ccc(F)cc1)C1CCN(CCn2c(=S)[nH]c3ccccc3c2=O)CC1` is -0.0194% [at 46 µM]; for `COc1ccc(C(=O)c2ccc(OC)cc2O)c(O)c1` it is 0.182%; for `CCCCC(CC)COC(=O)CCCCCCCCC(=O)OCC(CC)CCCC` (stereo unspecified) it is 0.0062%.
On the same count and under the same terms, the figure for `c1ccc(CNCCNCc2ccccc2)cc1` is -0.0414% [at 46 µM]; for `C#CCN(C)CCCOc1ccc(Cl)cc1Cl` it is -0.0758% [at 46 µM].
With `CC(=O)c1ccc2c(c1)N(CCCN(C)C)c1ccccc1S2`, the fluorescence, % of fluorescent control was -0.0528% [at 18.6 µM].
Same read-out and setting: to `CCCCCCCCCCCCCCCCCCOS(=O)(=O)O` belongs 0.0176%.
Same read-out and setting: the figure for `Brc1c2ccccc2cc2ccccc12` is 1.62%.
Still for that read-out and setting: the figure for `O=C(NCCO[N+](=O)[O-])c1cccnc1` is -0.225% [at 46 µM]; for `CCOc1ccc(O)cc1` it is 0.0334%.
With `C=C1[C@H]2CC[C@@H]3[C@H]2C(C)(C)CCC[C@]13C`, the “fluorescence, % of fluorescent control” value was 0.0055%.
Same read-out and setting: to `CCCCC(CC)CN1C(=O)C2C3C=CC(C3)C2C1=O` (stereo unspecified) belongs -0.0497%; to `CC(C)CC(=O)C1C(=O)c2ccccc2C1=O`, 0.0103%.
On the same count and under the same terms, to `CC1OC(=O)C(C)OC1=O` (stereo unspecified) belongs 0.226%; to `OC(CN1CCC(Cc2ccc(F)cc2)CC1)c1ccc(Cl)cc1` (stereo unspecified), -0.0226% [at 46 µM]; to `CCCCC(=O)OCC(=O)[C@H]1[C@H](C)C[C@H]2[C@@H]3C[C@H](F)C4=CC(=O)C=C[C@]4(C)[C@@]3(F)[C@@H](O)C[C@@]21C`, 0.0041% [at 46 µM].
As for `CC(C)C[C@H]1C(=O)N2CCC[C@H]2[C@]2(O)O[C@](NC(=O)[C@@H]3C=C4c5cccc6[nH]c(Br)c(c56)C[C@H]4N(C)C3)(C(C)C)C(=O)N12`, the compound was classed as inactive.
Take `CC(C)(CO)[N+](=O)[O-]`: the “fluorescence, % of fluorescent control” value was -0.0928%.
On the same count and under the same terms, the figure for `O=C(OCCc1ccccc1)c1ccccc1` is -0.107%; for `COc1ccc(S(=O)(=O)N2C(=O)[C@@](c3ccccc3OC)(N3C[C@H](O)C[C@H]3C(=O)N(C)C)c3cc(Cl)ccc32)c(OC)c1` it is -0.0649%.
On to `O=C1OC(CN2CCOCC2)CN1/N=C/c1ccc([N+](=O)[O-])o1` (stereo unspecified), for which the fluorescence, % of fluorescent control is -0.0405% [at 18.6 µM].
The same measure, in the same setting: the figure for `OC[C@H]1O[C@@H](OCCc2ccc(O)cc2)[C@H](O)[C@@H](O)[C@@H]1O` is 0.009% [at 46 µM]; for `Cc1[nH]c(C)c(Cl)c(=O)c1Cl` it is 0.151% [at 46 µM].
Same read-out and setting: the figure for `CCCCCCCN` is 0.0329% [at 95.7 µM].
Take `C[Si](C)(CCCN)O[Si](C)(C)CCCN`: the “fluorescence, % of fluorescent control” value was -0.156%.
As to `CCOC(=O)C(F)(F)F`, the “fluorescence, % of fluorescent control” value is -0.105%.

The next experiment addresses Glucocorticoid receptor (Homo sapiens) (UniProt P04150). The experiment can be described thus: qHTS assay to identify small molecule agonists of the glucocorticoid receptor (GR) signaling pathway (AID 720691; active means well fitted activation curve with a large enough effect in the signal ratio in the repeat runs, not every such curve was filed as active; inconclusive means weak or mixed curves, or effect the other way; inactive means no such curve, though single readings can be large or run the other way; the % refers to the signal ratio; further: potency means the concentration at half of the fitted maximal effect). The settings on record: GR-bla HeLa, beta-lactamase reporter ratio, 18 h; activation: at 62.4 µM (top of the series) unless noted. In a few lines: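 GR-bla HeLa cells carrying a GRE-driven beta-lactamase reporter, exposed to compounds for 18 h at 37 C. Reporter activation read as fluorescence after 2 h with LiveBLAzer B/G FRET substrate at room temperature.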
Take `O=S(=O)(Oc1ccc(Cl)cc1)c1ccccc1`: the “activation” value was -0.791%.
The same measure, in the same setting: to `CN1CCN(C(c2ccccc2)c2ccccc2)CC1` belongs 0.797% [at 29.2 µM].
The same measure, in the same setting: the figure for `COS(=O)(=O)C(F)(F)F` is 0.0157% [at 79.2 µM]; for `C=C(C)C(=O)OCC` it is 0.414% [at 79.2 µM].
Same read-out and setting: the figure for `CCC(Cl)CCC(Cl)C(Cl)CC(Cl)C(Cl)C(Cl)CCl` (stereo unspecified) is -1.3%; for `O=[N+]([O-])c1ccc2[nH]ncc2c1` it is -4.69%; for `O=S(c1cc(Cl)cc(Cl)c1O)c1cc(Cl)cc(Cl)c1O` it is -0.321%.
`Clc1ccc(Cn2c(CN3CCCC3)nc3ccccc32)cc1`: the “activation” value was -5.02% [at 29.2 µM].
Still for that read-out and setting: to `O=C1c2ccccc2S(=O)(=O)N1CCCCN1CCN(c2ncccn2)CC1` belongs -1.04%.
For `C/C(=C(\CCOP(=O)(O)O)SC(=O)c1ccccc1)N(C=O)Cc1cnc(C)nc1N`, the Potency is 11.5 µM (active).
Take `CCC(C)(C)CC`: the “activation” value is -1.48% [at 79.2 µM].
The same measure, in the same setting: to `NC(=O)C(c1ccccc1)(c1ccccc1)[C@@H]1CCN(CCc2ccc3c(c2)CCO3)C1` belongs -4.31%; to `O=C(c1ccc(F)cc1)C1CCN(CCn2c(=S)[nH]c3ccccc3c2=O)CC1`, 7.75%.
The same measure, in the same setting: to `COc1ccc(C(=O)c2ccc(OC)cc2O)c(O)c1` belongs -5.59% [at 79.2 µM]; to `CCCCC(CC)COC(=O)CCCCCCCCC(=O)OCC(CC)CCCC` (stereo unspecified), 1.31%; to `c1ccc(CNCCNCc2ccccc2)cc1`, -0.0875%.
Still for that read-out and setting: the figure for `C#CCN(C)CCCOc1ccc(Cl)cc1Cl` is -2.09%; for `CC(=O)c1ccc2c(c1)N(CCCN(C)C)c1ccccc1S2` it is -0.0313% [at 29.2 µM]; for `CCCCCCCCCCCCCCCCCCOS(=O)(=O)O` it is 4.66%.
In the case of `Brc1c2ccccc2cc2ccccc12`, the activation is 9.34% [inconclusive] [at 79.2 µM] (active).
For `O=C(NCCO[N+](=O)[O-])c1cccnc1`, the “activation” value is -2.01%.
The same measure, in the same setting: the figure for `CCOc1ccc(O)cc1` is -0.476%.
On the same count and under the same terms, the figure for `C=C1[C@H]2CC[C@@H]3[C@H]2C(C)(C)CCC[C@]13C` is 0.0784%; for `CCCCC(CC)CN1C(=O)C2C3C=CC(C3)C2C1=O` (stereo unspecified) it is -3.22%; for `CC(C)CC(=O)C1C(=O)c2ccccc2C1=O` it is 2.62%.
Still for that read-out and setting: the figure for `CC1OC(=O)C(C)OC1=O` (stereo unspecified) is -1.96%; for `OC(CN1CCC(Cc2ccc(F)cc2)CC1)c1ccc(Cl)cc1` (stereo unspecified) it is -0.424%.
With `CCCCC(=O)OCC(=O)[C@H]1[C@H](C)C[C@H]2[C@@H]3C[C@H](F)C4=CC(=O)C=C[C@]4(C)[C@@]3(F)[C@@H](O)C[C@@]21C`, the Potency was 0.0076 µM [inconclusive] (active).
`CC(C)C[C@H]1C(=O)N2CCC[C@H]2[C@]2(O)O[C@](NC(=O)[C@@H]3C=C4c5cccc6[nH]c(Br)c(c56)C[C@H]4N(C)C3)(C(C)C)C(=O)N12`: the Potency result is “inactive”.
As to `CC(C)(CO)[N+](=O)[O-]`, the “activation” value was -1.92%.
The same measure, in the same setting: to `O=C(OCCc1ccccc1)c1ccccc1` belongs 2.71%.
Same read-out and setting: the figure for `COc1ccc(S(=O)(=O)N2C(=O)[C@@](c3ccccc3OC)(N3C[C@H](O)C[C@H]3C(=O)N(C)C)c3cc(Cl)ccc32)c(OC)c1` is -13.3%.
On the same count and under the same terms, the figure for `O=C1OC(CN2CCOCC2)CN1/N=C/c1ccc([N+](=O)[O-])o1` (stereo unspecified) is 8.38% [at 29.2 µM]; for `OC[C@H]1O[C@@H](OCCc2ccc(O)cc2)[C@H](O)[C@@H](O)[C@@H]1O` it is -0.0144%.
Turning to `Cc1[nH]c(C)c(Cl)c(=O)c1Cl`, the “activation” value was -1.44%.
The same measure, in the same setting: to `CCCCCCCN` belongs -1.08% [at 79.2 µM].
Same read-out and setting: to `C[Si](C)(CCCN)O[Si](C)(C)CCCN` belongs -3.91%; to `CCOC(=O)C(F)(F)F`, 0.544%.

Source of the values: PubChem BioAssay (Tox21).
